Compound in the test: Nc1ncnc2c1ncn2[C@@H]1O[C@H](COP(=O)(O)OP(=O)(O)OP(=O)(O)O)[C@@H](O)[C@H]1O [adenosine 5'-triphosphate]
The experiment in a line: log2 fold change of tryptic peptide abundance, ligand vs vehicle (limited proteolysis) (log2 ratio); higher = more trypsin-susceptible (destabilized). The following applies: ligand concentration: 5 mM; sample: E. coli desalted lysate; replicate design: treated before aliquoting. The protocol:
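HT-PELSA: desalted E. coli K-12 BW25113 lysate (with 12 mM MgCl2) incubated with 5 mM ATP (pH 7) or water for 30 min at 25 C, then a 4 min trypsin pulse at 22 C. Peptides were quantified by DIA-MS (4 replicates). Value is the peptide log2 fold change (treated/control); negative = stabilized. Scale: negative = ligand-stabilized region.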
Sequence of UniProt P52101 (P52101 whole entry): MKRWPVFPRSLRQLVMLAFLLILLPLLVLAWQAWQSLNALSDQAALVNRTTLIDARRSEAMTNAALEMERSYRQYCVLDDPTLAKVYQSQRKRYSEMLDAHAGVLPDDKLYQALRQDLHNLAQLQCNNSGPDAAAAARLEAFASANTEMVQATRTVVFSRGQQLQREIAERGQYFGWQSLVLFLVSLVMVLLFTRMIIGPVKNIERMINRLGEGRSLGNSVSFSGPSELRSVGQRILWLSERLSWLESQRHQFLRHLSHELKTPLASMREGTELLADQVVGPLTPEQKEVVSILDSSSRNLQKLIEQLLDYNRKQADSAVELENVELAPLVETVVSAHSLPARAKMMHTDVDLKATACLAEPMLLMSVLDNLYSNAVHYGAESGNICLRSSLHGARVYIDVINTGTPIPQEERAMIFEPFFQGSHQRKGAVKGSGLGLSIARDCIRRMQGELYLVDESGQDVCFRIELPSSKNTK
Sequence of UniProt P42593 (P42593 whole entry): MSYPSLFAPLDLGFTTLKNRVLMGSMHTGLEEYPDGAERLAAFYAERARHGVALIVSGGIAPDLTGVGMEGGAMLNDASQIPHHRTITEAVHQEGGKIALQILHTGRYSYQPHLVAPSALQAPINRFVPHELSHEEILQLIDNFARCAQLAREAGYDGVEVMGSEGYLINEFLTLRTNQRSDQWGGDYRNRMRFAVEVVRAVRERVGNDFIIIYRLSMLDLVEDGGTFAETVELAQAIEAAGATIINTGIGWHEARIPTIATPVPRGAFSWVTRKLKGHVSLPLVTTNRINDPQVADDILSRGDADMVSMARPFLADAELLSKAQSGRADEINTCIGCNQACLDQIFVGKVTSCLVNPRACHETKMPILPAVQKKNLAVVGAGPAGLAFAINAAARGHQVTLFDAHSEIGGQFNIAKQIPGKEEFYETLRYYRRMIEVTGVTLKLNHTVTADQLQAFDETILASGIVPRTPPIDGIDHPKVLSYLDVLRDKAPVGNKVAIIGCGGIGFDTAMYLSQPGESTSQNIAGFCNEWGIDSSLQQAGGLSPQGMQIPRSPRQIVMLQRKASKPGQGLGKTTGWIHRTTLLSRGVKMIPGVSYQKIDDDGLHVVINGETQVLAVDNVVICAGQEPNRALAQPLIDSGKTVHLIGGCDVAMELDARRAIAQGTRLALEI
Sequence of UniProt P55734 (P55734 whole entry): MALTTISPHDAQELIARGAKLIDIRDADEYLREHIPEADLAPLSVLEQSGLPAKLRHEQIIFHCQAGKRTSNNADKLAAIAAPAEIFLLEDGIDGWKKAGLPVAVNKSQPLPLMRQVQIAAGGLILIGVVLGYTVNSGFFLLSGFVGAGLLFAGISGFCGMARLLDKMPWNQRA
Sequence of UniProt Q46915 (Q46915 whole entry): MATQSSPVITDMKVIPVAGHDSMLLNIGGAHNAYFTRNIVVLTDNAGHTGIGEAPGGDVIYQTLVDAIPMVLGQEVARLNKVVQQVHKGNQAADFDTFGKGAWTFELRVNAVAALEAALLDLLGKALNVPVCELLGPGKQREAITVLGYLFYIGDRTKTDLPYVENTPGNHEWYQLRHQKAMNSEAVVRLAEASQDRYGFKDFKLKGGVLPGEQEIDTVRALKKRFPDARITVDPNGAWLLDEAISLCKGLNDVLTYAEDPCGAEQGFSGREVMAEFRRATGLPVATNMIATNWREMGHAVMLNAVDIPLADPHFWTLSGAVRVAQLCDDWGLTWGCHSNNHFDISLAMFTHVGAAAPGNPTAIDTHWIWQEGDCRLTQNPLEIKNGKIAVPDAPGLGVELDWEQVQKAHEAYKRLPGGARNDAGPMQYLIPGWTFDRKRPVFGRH
Sequence of UniProt P31470 (P31470 whole entry): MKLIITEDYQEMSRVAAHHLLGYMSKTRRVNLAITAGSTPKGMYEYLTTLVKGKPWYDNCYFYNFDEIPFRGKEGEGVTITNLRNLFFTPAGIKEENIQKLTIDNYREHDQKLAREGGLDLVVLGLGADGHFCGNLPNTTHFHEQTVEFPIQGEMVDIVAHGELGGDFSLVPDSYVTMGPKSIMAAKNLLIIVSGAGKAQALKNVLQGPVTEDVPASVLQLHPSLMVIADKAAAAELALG
Sequence of UniProt P00582 (P00582 whole entry): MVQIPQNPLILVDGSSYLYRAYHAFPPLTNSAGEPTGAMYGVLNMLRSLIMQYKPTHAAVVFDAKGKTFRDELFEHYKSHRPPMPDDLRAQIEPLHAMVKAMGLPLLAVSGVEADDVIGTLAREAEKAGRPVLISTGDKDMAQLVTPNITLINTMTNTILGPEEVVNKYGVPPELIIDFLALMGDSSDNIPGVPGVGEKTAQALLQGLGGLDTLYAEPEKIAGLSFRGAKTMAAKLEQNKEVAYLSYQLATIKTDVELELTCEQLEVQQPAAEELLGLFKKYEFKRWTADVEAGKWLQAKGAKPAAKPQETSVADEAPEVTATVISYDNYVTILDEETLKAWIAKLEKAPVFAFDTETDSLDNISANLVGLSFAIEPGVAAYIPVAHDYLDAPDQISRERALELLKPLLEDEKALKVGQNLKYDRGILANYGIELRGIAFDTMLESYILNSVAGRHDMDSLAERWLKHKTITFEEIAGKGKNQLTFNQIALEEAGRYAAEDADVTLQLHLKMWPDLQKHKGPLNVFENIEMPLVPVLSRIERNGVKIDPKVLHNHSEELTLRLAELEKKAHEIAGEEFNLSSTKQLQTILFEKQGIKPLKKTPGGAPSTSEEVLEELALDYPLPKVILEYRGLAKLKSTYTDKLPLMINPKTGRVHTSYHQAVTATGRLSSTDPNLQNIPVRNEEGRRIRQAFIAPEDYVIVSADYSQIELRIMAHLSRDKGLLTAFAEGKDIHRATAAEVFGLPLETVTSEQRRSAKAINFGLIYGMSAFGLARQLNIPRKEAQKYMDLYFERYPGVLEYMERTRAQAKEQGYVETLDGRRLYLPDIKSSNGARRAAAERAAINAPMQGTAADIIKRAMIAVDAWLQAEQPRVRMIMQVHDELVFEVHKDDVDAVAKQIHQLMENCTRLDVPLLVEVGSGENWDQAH
Sequence of UniProt P08394 (P08394 whole entry): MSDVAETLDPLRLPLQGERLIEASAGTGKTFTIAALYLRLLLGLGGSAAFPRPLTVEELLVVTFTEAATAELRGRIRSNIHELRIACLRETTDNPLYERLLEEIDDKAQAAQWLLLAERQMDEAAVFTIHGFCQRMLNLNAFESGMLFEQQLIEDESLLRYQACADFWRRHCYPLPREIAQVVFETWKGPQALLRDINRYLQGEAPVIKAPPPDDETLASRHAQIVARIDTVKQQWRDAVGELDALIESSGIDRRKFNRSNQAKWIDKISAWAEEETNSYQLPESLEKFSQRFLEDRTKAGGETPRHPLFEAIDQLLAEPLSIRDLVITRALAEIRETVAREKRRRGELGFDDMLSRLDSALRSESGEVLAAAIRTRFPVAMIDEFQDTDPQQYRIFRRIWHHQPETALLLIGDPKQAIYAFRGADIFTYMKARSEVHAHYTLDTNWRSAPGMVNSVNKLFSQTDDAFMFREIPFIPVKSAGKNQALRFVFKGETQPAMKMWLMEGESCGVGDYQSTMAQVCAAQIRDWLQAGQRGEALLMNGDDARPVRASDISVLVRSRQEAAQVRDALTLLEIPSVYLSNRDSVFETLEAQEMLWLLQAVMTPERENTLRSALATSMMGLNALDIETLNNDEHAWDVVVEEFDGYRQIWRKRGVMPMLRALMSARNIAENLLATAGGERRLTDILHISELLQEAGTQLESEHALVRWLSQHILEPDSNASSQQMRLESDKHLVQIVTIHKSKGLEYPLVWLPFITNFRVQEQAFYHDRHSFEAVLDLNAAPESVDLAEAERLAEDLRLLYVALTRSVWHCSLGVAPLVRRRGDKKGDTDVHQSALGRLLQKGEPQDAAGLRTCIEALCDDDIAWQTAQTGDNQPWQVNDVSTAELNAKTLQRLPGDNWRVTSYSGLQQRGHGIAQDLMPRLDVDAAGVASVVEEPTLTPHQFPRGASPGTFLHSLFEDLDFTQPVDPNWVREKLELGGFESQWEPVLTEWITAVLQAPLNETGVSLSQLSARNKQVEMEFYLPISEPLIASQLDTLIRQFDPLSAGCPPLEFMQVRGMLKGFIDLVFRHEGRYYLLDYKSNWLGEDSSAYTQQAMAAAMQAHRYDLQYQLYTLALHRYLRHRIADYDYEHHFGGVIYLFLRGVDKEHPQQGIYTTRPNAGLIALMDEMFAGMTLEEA
Sequence of UniProt P75829 (P75829 whole entry): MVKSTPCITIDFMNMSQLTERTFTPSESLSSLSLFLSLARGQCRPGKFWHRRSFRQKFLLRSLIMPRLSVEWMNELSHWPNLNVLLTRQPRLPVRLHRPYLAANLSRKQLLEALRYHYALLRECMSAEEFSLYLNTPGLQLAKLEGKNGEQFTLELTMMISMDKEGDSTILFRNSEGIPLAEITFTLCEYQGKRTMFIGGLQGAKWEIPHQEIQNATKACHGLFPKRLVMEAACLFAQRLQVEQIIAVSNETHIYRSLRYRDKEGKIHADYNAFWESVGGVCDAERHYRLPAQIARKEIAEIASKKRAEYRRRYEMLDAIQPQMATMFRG
On to “UniProt Q46915 (peptide sequence: AMNSEAVVR, peptide start residue: 181)”, for which the log2 fold change was -0.607.

With “UniProt P52101 (peptide sequence: AMIFEPFFQGSHQR, peptide start residue: 414)”, the log2 fold change was 0.36.

For the target “UniProt P55734 (peptide sequence: LRHEQIIFHCQAGKR, peptide start residue: 55)”, the log2 fold change came to 0.948.

With “UniProt P00582 (peptide sequence: QLNIPRK, peptide start residue: 776)”, the log2 fold change is -3.24.

In the case of “UniProt P31470 (peptide sequence: EGEGVTITNLR, peptide start residue: 74)”, the log2 fold change is -0.324.

As for “UniProt P42593 (peptide sequence: MIEVTGVTLK, peptide start residue: 435)”, the log2 fold change was -1.15.

As to “UniProt P08394 (peptide sequence: HCYPLPR, peptide start residue: 171)”, the log2 fold change was determined as 1.13.

For “UniProt P75829 (peptide sequence: EIAEIASK, peptide start residue: 298)”, the log2 fold change is -0.281.

The record behind these values is the supplement of paper PMC12819154, “High-throughput peptide-centric local stability assay extends protein–ligand identification to membrane proteins, tissues and bacteria” (Nature Structural & Molecular Biology, 2025).
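Note: lysate desalted by size exclusion to strip endogenous ATP, peptide intensities built from DIA-NN precursor signals, and peptides missing any value discarded before comparison.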
